The structures appear in SMILES notation. Inconclusive results are not listed. A number with no mark means an inactive call. Calls of active or inactive are those of the source. Calls follow the shape of the dose curve; as a rule, active = well fitted curve in the direction sought with a large enough effect; inconclusive = small, poorly fitted or top-dose-only effect, or another doubt; inactive = no such curve, though single readings can be large; an effect the other way counts as inactive or inconclusive.

In assay [1] the target is Rap guanine nucleotide exchange factor 3 (Homo sapiens) (UniProt O95398). Description: Confirmatory qHTS for agonist of cAMP-regulated guanine nucleotide exchange factor 3 (EPAC1) (AID 1645881;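 also: EPAC1 catalysed release of BODIPY-GDP from Rap1B seen as fluorescence loss; 100% = effect of cAMP agonist control; nearly all actives have a fitted effect of over 75% in size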). (qHTS replaces the single test concentration by a dilution series.)
For assay [2], the target named is Rap guanine nucleotide exchange factor 4 (Homo sapiens) (UniProt Q8WZA2). Description: Confirmatory qHTS for agonist of cAMP-regulated guanine nucleotide exchange factor 4 (EPAC2) (AID 1645884).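 Also: nucleotide exchange releases bodipy-GDP from Rap1 and this lowers its fluorescence; % is scaled to controls: 0 for no effect and ±100 for the full control effect; nearly all actives have a fitted effect of over 65% in size.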
The target is the same in assay [3]. Description: Confirmatory qHTS for antagonist of cAMP-regulated guanine nucleotide exchange factor 4 (EPAC2) (AID 1645885). Also: nearly all actives have a fitted effect of over 25% in size. Also: potency is read from the fitted curve at half-maximal effect. As to activity change, negative = inhibition: % is scaled to controls: 0 for no effect and ±100 for the full control effect.
Assay [4] deals with Rap guanine nucleotide exchange factor 3 (Homo sapiens) (UniProt O95398). As to the kind of experiment: Counterscreen qHTS for antagonist of cAMP-regulated guanine nucleotide exchange factor 3 (EPAC1) (AID 1645888).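 Also: fluorescence loss as bound BODIPY-GDP is released from Rap1B; % of control where 0% means no effect.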 Summed up:
(§1)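 Measured: fluorescence of BODIPY-GDP bound to Rap1B, which falls as exchange proceeds. Conditions include 50 uM competing GDP, 5 and 30 min reads, and a later cAMP challenge for antagonist detection.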
On the technique in general: The purpose of a counterscreen is to sort out artefacts and off-target activity.

For assay [5] the target is unchanged. Description: Counterscreen qHTS for agonist of cAMP-regulated guanine nucleotide exchange factor 3 (EPAC1) (AID 1645889). Also: % of control where 0% means no effect; nearly all actives have a fitted effect of over 40% in size. Summed up:
as §1

Rap guanine nucleotide exchange factor 4 (Homo sapiens), sequence (Q8WZA2 whole entry, looked up): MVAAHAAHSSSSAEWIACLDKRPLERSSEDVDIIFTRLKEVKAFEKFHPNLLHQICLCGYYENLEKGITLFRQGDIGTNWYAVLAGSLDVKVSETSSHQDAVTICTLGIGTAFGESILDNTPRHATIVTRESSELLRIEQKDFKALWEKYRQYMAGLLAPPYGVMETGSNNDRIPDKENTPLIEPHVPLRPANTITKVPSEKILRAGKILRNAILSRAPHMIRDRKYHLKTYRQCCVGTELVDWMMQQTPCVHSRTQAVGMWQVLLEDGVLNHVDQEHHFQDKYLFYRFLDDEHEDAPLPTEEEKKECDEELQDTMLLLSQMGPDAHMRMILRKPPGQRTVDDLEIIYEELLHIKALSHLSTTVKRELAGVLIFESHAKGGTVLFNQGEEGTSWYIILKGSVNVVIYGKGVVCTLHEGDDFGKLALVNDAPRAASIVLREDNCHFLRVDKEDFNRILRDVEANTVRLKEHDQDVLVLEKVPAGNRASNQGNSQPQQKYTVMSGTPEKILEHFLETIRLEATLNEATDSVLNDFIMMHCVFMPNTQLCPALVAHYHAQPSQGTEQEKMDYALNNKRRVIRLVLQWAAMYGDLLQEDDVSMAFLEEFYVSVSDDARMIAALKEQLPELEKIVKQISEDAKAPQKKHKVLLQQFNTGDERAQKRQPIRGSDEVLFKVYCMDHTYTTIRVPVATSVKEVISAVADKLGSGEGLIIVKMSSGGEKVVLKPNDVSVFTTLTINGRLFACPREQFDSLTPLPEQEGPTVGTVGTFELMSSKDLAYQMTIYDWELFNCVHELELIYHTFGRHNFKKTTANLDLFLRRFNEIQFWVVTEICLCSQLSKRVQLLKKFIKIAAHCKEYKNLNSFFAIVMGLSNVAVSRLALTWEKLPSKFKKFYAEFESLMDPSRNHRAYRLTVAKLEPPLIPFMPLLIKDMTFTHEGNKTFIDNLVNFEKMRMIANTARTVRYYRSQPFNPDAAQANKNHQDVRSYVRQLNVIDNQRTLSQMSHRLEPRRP
Rap guanine nucleotide exchange factor 3 (Homo sapiens), sequence (O95398 whole entry, looked up): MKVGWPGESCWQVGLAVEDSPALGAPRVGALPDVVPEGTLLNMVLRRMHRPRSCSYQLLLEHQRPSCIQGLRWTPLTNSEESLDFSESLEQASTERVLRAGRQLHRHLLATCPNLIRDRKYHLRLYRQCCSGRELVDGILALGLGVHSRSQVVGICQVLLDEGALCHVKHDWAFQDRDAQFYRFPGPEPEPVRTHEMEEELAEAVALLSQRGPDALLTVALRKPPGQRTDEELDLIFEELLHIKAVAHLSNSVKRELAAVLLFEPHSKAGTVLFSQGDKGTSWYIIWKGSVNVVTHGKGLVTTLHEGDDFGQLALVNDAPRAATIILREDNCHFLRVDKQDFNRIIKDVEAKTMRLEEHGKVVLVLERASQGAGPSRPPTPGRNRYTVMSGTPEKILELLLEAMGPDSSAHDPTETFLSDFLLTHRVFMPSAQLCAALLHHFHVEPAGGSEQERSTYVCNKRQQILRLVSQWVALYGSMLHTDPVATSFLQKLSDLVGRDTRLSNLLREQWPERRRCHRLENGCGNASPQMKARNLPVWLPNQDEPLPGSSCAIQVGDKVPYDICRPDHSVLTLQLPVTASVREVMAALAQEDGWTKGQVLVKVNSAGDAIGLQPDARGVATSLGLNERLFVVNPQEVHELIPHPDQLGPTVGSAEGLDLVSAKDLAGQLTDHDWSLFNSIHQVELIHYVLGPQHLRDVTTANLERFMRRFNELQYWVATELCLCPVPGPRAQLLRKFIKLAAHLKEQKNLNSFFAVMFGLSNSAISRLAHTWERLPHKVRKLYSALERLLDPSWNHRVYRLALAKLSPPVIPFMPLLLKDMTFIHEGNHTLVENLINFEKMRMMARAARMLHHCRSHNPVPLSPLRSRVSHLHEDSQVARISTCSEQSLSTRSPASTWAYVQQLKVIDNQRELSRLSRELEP

Consider `C/C(CC(=O)N1CCCC1)=N\NC(=O)c1cc2ccccc2cc1O`, for which the Potency entry in assay [1], in assay [2], in assay [3], in assay [4] and in assay [5] was “inactive” each time.

In the case of `COc1ccccc1Cc1c(-c2ccco2)nc2cc(C)c(Br)c(C)n12`, the Potency entry in assay [1] and in assay [3] was “inactive” throughout. Besides, the activation in assay [2] was 3.49% [at 17.1 µM, percent relative to cAMP agonist control]; in assay [5] it was 13.6% [at 30.8 µM]. Further, in assay [4], the activity change, negative = inhibition was -0.951% [at 30.8 µM].

Take `CC1=NCCN1S(=O)(=O)c1c(C(C)C)cc(C(C)C)cc1C(C)C`: the Potency result in assay [1], in assay [2], in assay [3], in assay [4] and in assay [5] was “inactive” throughout.

As for `C=CCN1C(=O)/C(=C/c2ccc(OCC(=O)O)cc2)S/C1=N/c1nccs1`, the Potency entry in assay [1] and in assay [3] was “inactive” throughout. The activation in assay [2] was 0% [at 17.1 µM, percent relative to cAMP agonist control]; in assay [5] it was 14.3% [at 30.8 µM]. In assay [4], the activity change, negative = inhibition is -1.64% [at 30.8 µM].

For `COc1cc(O)c(C=NN2C(=O)CSC2=S)c(OC)c1`, the Potency result in assay [1], in assay [2], in assay [3], in assay [4] and in assay [5] was “inactive” throughout.

With `COC1=CC(=O)C(C2CC(=O)c3c(O)cc(O)cc3O2)=CC1=O` (stereo not given), the Potency result in assay [1] and in assay [3] was “inactive” in each case. For the same compound, the activation in assay [2] was 9.22% [at 17.1 µM, percent relative to cAMP agonist control]; in assay [5] it was 4.79% [at 30.8 µM]. Besides, in assay [4], the activity change, negative = inhibition is -16% [at 30.8 µM].

Turning to `CN(Cc1ccc(Cl)cc1Cl)C(=O)CN1C(=O)NC2(CCCC2)C1=O`, the Potency result in assay [1], in assay [2], in assay [3], in assay [4] and in assay [5] was “inactive” each time.

As to `CSc1ccccc1NC(=O)CN1c2ccccc2CC1C` (stereo not given), the Potency entry in assay [1] and in assay [3] was “inactive” throughout. In addition, the activation in assay [2] was 8.71% [at 17.1 µM, percent relative to cAMP agonist control]; in assay [5], 44.6% [at 30.8 µM]. Also, the activity change, negative = inhibition in assay [4] is -0.569% [at 30.8 µM].

For `COC(=O)c1ccc2nc(-c3ccco3)c(Cc3ccc(OC)cc3C)n2c1`, the Potency entry in assay [1], in assay [2], in assay [3], in assay [4] and in assay [5] was “inactive” in each case.

For the compound `N#Cc1c(SCC(=O)Nc2nncs2)sc2c(O)cc(=O)[nH]c12`, the Potency result in assay [1], in assay [2], in assay [3], in assay [4] and in assay [5] was “inactive” each time.

`CC1(C)C=Cc2cc(-c3coc4cc(O)cc(O)c4c3=O)cc(O)c2O1`: the Potency result in assay [1], in assay [2], in assay [3], in assay [4] and in assay [5] was “inactive” in each case.

As for `Cc1cc(-c2ccc(C(C)C)c(S(=O)(=O)N3CCC(C)CC3)c2)on1`, the Potency result in assay [1] and in assay [3] was “inactive” in each case. For the same compound, the activation in assay [2] is 8.04% [at 17.1 µM, percent relative to cAMP agonist control]; in assay [5] it was 0.648% [at 30.8 µM]. Further, the activity change, negative = inhibition in assay [4] is -17.5% [at 30.8 µM].

With `Cc1csc2c(=O)sc(NC(=O)c3cccs3)nc12`, the Potency result in assay [1], in assay [2], in assay [3], in assay [4] and in assay [5] was “inactive” each time.

For `COC(=O)c1cc(Sc2c(Cl)cccc2Cl)ccn1`, the Potency result in assay [1], in assay [2], in assay [4] and in assay [5] was “inactive” throughout. The Potency in assay [3] was 30.1 µM (active).

In the case of `COc1ccc(S(=O)(=O)NC(=O)C2(C)CCN2C(=O)C2(c3ccccc3)CCCC2)cc1` (stereo not given), the Potency result in assay [1] and in assay [3] was “inactive” in each case. Further, the activation in assay [2] was -3.86% [at 17.1 µM, percent relative to cAMP agonist control]; in assay [5], -0.406% [at 30.8 µM]. Also, the activity change, negative = inhibition in assay [4] was -2.65% [at 30.8 µM].

For the compound `N#CC(c1nc2ccccc2nc1OCCO)S(=O)(=O)c1ccccc1` (stereo not given), the Potency entry in assay [1] and in assay [3] was “inactive” each time. Further, the activation was -1.2% [at 17.1 µM, percent relative to cAMP agonist control] in assay [2] and 20.5% [at 30.8 µM] in assay [5]. In addition, in assay [4], the activity change, negative = inhibition was -25.3% [at 30.8 µM].

As to `CC(C)(C)C(=O)Nc1cccc(C(=O)OCc2cc(=O)n3nc(C4CCCCC4)sc3n2)c1`, the Potency entry in assay [1], in assay [2], in assay [4] and in assay [5] was “inactive” in each case. Further, in assay [3], the outcome was “inactive [at 12.7 µM]”.

As for `CCOc1cc(/C=N/NC(=O)CSc2nncn2C)ccc1OC(=O)c1ccc(Cl)cc1`, the Potency entry in assay [1] and in assay [3] was “inactive” throughout. Further, the activation in assay [2] was 6.27% [at 17.1 µM, percent relative to cAMP agonist control]; in assay [5], 9.31% [at 30.8 µM]. Besides, the activity change, negative = inhibition in assay [4] was 0.431% [at 30.8 µM].

As to `COc1ccccc1C(CCN(Cc1ccccc1)C(C)=O)c1ccco1` (stereo not given), the Potency result in assay [1] and in assay [3] was “inactive” each time. In addition, the activation in assay [2] was 8.17% [at 17.1 µM, percent relative to cAMP agonist control]; in assay [5], 10.4% [at 30.8 µM]. Also, the activity change, negative = inhibition in assay [4] is -15.7% [at 30.8 µM].

As to `O=C(NCc1ccccc1)C(c1ccc(-c2ccccc2)cc1)n1c(=O)c(-c2ccco2)nc2ccccc21` (stereo not given), the Potency result in assay [1] and in assay [3] was “inactive” in each case. The activation was -1.87% [at 17.1 µM, percent relative to cAMP agonist control] in assay [2] and 21.4% [at 30.8 µM] in assay [5]. The activity change, negative = inhibition in assay [4] is 1.9% [at 30.8 µM].

The values are drawn from PubChem BioAssay (NCATS).
